An excerpt weighted towards active compounds, which were near 3.5% of everything screened.
FBW7 act – activators of human E3 ligase FBW7; Q969H0; AlphaScreen FBW7–phospho-cyclin E peptide binding, activator screen; normalized activity (activation), % at 26.1 µM; hit rate 0.13% among 650,000; AID 1259310; in the data active = normalized activity above about 1.9%;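 also: purified mutant Fbw7 with reduced substrate affinity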
MITF inh – blocks human microphthalmia-associated transcription factor. O75030. hit rate 0.91% among 650,000. AlphaScreen MITF homodimerization, bead proximity signal. inhibition, % at 2.6 µM; in the data active = inhibition above about 50%
Target sequence (O75030 whole entry, looked up): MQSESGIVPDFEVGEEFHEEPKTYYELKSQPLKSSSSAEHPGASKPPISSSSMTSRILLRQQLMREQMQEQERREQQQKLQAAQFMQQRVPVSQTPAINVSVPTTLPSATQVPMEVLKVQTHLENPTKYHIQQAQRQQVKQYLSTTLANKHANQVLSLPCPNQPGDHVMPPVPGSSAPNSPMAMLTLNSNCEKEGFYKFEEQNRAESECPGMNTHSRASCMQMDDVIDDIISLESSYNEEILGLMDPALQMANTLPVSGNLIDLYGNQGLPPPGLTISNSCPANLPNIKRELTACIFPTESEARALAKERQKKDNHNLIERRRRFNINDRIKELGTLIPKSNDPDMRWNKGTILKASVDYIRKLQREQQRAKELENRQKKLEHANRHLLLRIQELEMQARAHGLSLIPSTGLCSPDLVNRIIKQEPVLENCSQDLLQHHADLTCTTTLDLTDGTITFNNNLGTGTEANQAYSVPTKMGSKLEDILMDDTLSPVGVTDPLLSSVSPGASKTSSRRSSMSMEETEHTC
TEAD-YAP inh – TEAD-YAP interaction inhibition. HEK-TIYL cells, TEAD-Gal4/YAP UAS-luciferase luminescence. inhibition, % at 9.12 µM. hit rate 1.4% among 640,000; in the data active = inhibition above about 32%
GPR151 ag – activators of human GPR151; hit rate 1% among 650,000; activation, % at 11.2 µM; PathHunter beta-arrestin GPR151 cells, luminescence; in the data active = activation above about 4.9%
Of the large screens only hits and unclear results are named; the others gave an inactive call; ! = a repeat was not active.

O=c1c2ccccc2nc(-c2ccc(Br)cc2)n1Cc1ccccc1F	none
CCn1c(SCC(=O)Nc2ccc([N+](=O)[O-])cc2)nc2c([nH]c3ccccc32)c1=O	none
CC(C)c1ccc(NC(=O)C2C3C=CC4(O3)C2C(=O)N(CCc2ccccc2Cl)C4C(=O)NC2CCCCC2C)cc1 (stereo not given)	none
C=CCOc1c(Br)cc(Br)cc1/C=c1\sc2nc3cc(C)c(C)cc3n2c1=O	none
O=C(/C=C/c1ccc([N+](=O)[O-])cc1)Nc1cccc(C(=O)c2ccc(F)cc2)c1	TEAD-YAP inh 38
C/C(=N\NC(=O)c1cc(C)nc2ccccc12)c1ccccc1O	TEAD-YAP inh 53.3
CCN(C(=O)c1coc(=O)c2ccccc12)c1cccc(Cl)c1	TEAD-YAP inh 39
CC(=O)c1c(C)[nH]c(C(=O)OCc2csc(-c3ccccc3)n2)c1C	TEAD-YAP inh 32.2
CCOc1cc(C=O)cc(I)c1OC	none
Cc1c(Cl)cccc1S(=O)(=O)N1CCC(Cn2c(C)nc3ccccc32)CC1	TEAD-YAP inh 36
CCCn1c2c(c(O)c(C(=O)Nc3cccc(C)n3)c1=O)CCCC2	none
O=C1OC2(CCCCC2)OC(=O)C1=Cc1ccc([N+](=O)[O-])o1	MITF inh 66
CN(C)c1ccc(/C=C/CN2CCC(O)CC2)cc1	none
CN(Cc1ccccc1)S(=O)(=O)c1cc(C(=O)Nc2ccc(Oc3ccccc3)cc2)ccc1F	TEAD-YAP inh 61.4
O=C(Nc1ccc2c(c1)OCCO2)c1ccccc1F	TEAD-YAP inh 41.1
O=C(COc1ccc(Cl)cc1Cl)Nc1cccc(-c2cn3c(n2)SCC3)c1	TEAD-YAP inh 68.5
N#Cc1nc2n(c1C#N)CN(CCc1ccc(Cl)cc1Cl)CN2	none
Oc1ccc(Br)cc1/C=N/NC(=S)Nc1cccnc1	MITF inh 57
CCOC(=O)c1ccccc1NC(=O)C1c2ccccc2C(=O)N(Cc2ccc(F)cc2)C1c1ccc(OC)cc1 (stereo not given)	none
COC(=O)c1cnc(N2CCCCCC2)c2ccccc12	none
CCOCCCNC(=O)/C(C#N)=C/c1c(Oc2ccccc2C)nc2c(C)cccn2c1=O	TEAD-YAP inh 32
O=C(Nc1ccc(Cn2ccnc2)cc1)c1cccc(-n2cc(NC(=O)C3CCc4ccccc43)cn2)c1 (stereo not given)	TEAD-YAP inh 37
CCn1cc(-c2ccc3cnc(Nc4ccc(-n5cnc(N6CCOCC6)n5)cc4)nc3c2Cl)cn1	none
CC1CN(c2ncn(-c3ccc(Nc4ncc5ccc(-c6cnn(C)c6)c(Cl)c5n4)cc3)n2)CC(C)O1 (stereo not given)	TEAD-YAP inh 57.3
CCOC(=O)C1=C(N)Oc2c(c(=O)[nH]c3ccc(OC)cc23)C1c1ccc(OC)cc1 (stereo not given)	none
O=C(COc1ccccc1)Nc1nccs1	none
Cc1ccc(-c2cc(-c3ccco3)c(C#N)c(SCC(=O)Nc3cccc(C)c3)n2)cc1	none
O=C(/C=C/Nc1cccc(Cl)c1Cl)c1ccco1	TEAD-YAP inh 53.3
CCn1cc(C(=O)N2CCN(Cc3nc(-c4ccc(F)cc4)cs3)CC2)c(=O)c2ccc(C)nc21	TEAD-YAP inh 60.5
NC(=O)c1ccc(NC(=O)COC(=O)Cc2ccc(Cl)cc2)cc1	none
COc1cc([N+](=O)[O-])cc(/C=N/NC(=O)c2ccncc2)c1O	MITF inh 83
COc1cc(OC)c(OC)cc1/C=C1N=C(/C=C/c2ccccc2)OC\1=O	none
O=C(Nc1nc2ccccc2s1)c1ccc(C(=O)c2ccccc2)cc1	none
N#Cc1c(/N=C/c2ccc(O)cc2O)sc2c1CCCC2	TEAD-YAP inh 61.4
COc1ccc(-c2cc(=O)c3c(O)cc(O)cc3o2)cc1	TEAD-YAP inh 52.6!
OC1CCN(c2ncn(-c3ccc(Nc4nccc(-c5cccc(N6CCOCC6)c5)n4)cc3)n2)CC1	TEAD-YAP inh 81.8
Cc1ccc(-c2cc3c(nn2)-c2ccccc2C3=O)cc1	TEAD-YAP inh 81
CN(CCc1ccccn1)Cc1cccc(Br)c1	none
O=C(Nc1nc(-c2ccc3ccccc3c2)cs1)c1cc([N+](=O)[O-])ccc1Cl	TEAD-YAP inh 37
Cc1cc(/C=C(\C#N)C(=O)N2CCOCC2)c(C)n1C1CCCC1	TEAD-YAP inh 32.4
Oc1cccc(Nc2ncnc3ccc(I)cc23)c1	none
CC(=O)NS(=O)(=O)c1ccc(NC(=O)COc2ccc(C)cc2)cc1	none
COc1cccc(C(=O)/C=C\Nc2ccc(OC)cc2OC)c1	TEAD-YAP inh 80
c1ccc(-c2noc(CN3CCCN(c4ncccn4)CC3)n2)nc1	none
COc1ccc(CC(=O)Nc2ccccc2NC(C)=O)cc1	none
O=C(N/N=C/c1cc(Cl)cc(Br)c1O)c1ccccc1O	TEAD-YAP inh 57
Cc1ccc(C)n1-c1ccc(C(=O)O)cc1	none
COc1ccc(C2C=C(c3ccc(Cl)cc3)Nc3nnnn32)cc1OC (stereo not given)	none
CCOC(=O)c1c(-c2ccccc2)csc1NC(=O)CCN1CCN(C)CC1	none
C/C=C/COC(=O)c1[nH]c2c(c1C)C(=O)CC(c1cccs1)C2 (stereo not given)	TEAD-YAP inh 42
CCOC(=O)c1ccc(Nc2cc(OC)c([N+](=O)[O-])nc2[N+](=O)[O-])cc1	TEAD-YAP inh 67
O=c1c2cc3c(cc2nc(SCc2cccc(F)c2)n1Cc1ccco1)OCO3	none
CCN(CC)c1nc(NCc2nc3ccccc3[nH]2)nc(N2CCN(c3ccccn3)CC2)n1	TEAD-YAP inh 34
CCCc1ccc(-c2ccc(-c3noc(-c4ccc(OC)cc4)n3)cc2)nc1	none
O=C(Nc1cccc(O)c1)c1cc(-c2ccc(Cl)cc2)on1	TEAD-YAP inh 80.6
O=C(NCCN1CCOCC1)c1csc(-c2csc3ccccc23)n1	none
C=CCc1cc(Cl)ccc1OCCNCCCOC	none
CCOC(=O)c1cc(C)sc1NC(=O)c1ccccc1Br	none
Cc1cc(C(=O)CSc2nnc3ccccn23)c(C)n1Cc1ccco1	TEAD-YAP inh 61.3
CCN1C(=O)CC(CC(=O)N2CCCC(c3ccccc3C)C2)(c2ccccc2C)C1=O (stereo not given)	none
O=C(CSc1nnc2ncccn12)N1CCN(C(=O)c2ccco2)CC1	none
CCOCCOC(=O)c1[nH]c2c(c1C)C(=O)CC(c1ccco1)C2 (stereo not given)	TEAD-YAP inh 51.2
O=C(Nc1ccc2c(c1)C(=O)NCCO2)c1ccc(Cl)cc1	none
O=C(N/N=C/c1ccccc1)c1n[nH]c2c1CCCC2	TEAD-YAP inh 69
O=C(NCc1nc(NCCCc2ccccc2)c2ccccc2n1)c1ccsc1	TEAD-YAP inh 34.0
c1cc(-c2cncc(N3CCOCC3)c2)nc(Nc2ccc(-n3cncn3)cc2)n1	none
CC(C)n1cnc2c(NCc3nc4ccccc4[nH]3)nc(-c3ccc(N4CCOCC4)nc3)nc21	TEAD-YAP inh 70
COCC(C)NC(=O)c1cc(-c2cccc(OC)c2)on1 (stereo not given)	FBW7 act 1.9
CCOC(=O)C1CCCN(Cc2ccc(O)cc2)C1 (stereo not given)	none
CC1=CC(C)(C)N(S(=O)(=O)c2ccc(Cl)cc2)c2c(C)cc(C)cc21	none
Cc1cc(C(=O)NN=C2CCN(C)CC2)c2ccccc2n1	TEAD-YAP inh 51.0
COc1ccc(C(=O)Nc2nc3c(cc4c5c(cccc53)CC4)s2)c(OC)c1	none
COc1cc(Nc2nc3c(Nc4ccccc4)ncnc3n2C(C)C)cc(OC)c1OC	TEAD-YAP inh 38
O=C(NC1CCCCC1)c1ccc(CSc2ccc(Cl)cc2)cc1	none
COC(=O)c1ccc(N2CCCCC2)c2c1C(=O)c1ccccc1C2=O	MITF inh 54.8
Cc1ccc(C2CC(=O)C=C(NCCc3ccccc3)C2)cc1 (stereo not given)	none
N#C/C(=N/Nc1cccc(C(F)(F)F)c1)C(N)=S	TEAD-YAP inh 47
O=C(CSc1nc2[nH]ncc2c(=O)n1-c1ccccc1)Nc1ccc2c(c1)OCCO2	TEAD-YAP inh 50
